Experimental data taken from PubChem BioAssay AID1347081 (National Center for Advancing Translational Sciences (NCATS), 2019).
Records with an inconclusive call do not appear. Values without a mark were called inactive. Calls of active or inactive are those of the source. Calls come from the whole dose curve.

Assay: qHTS for Inhibitors of the Functional Ribonucleoprotein Complex (vRNP) of Lassa (LASV) Arenavirus: Viability assay - alamar blue signal for LASV Confirmatory Screen
Details: LASV vRNP counter-screen cells; series mostly up to 53.9 µM; activity change, negative = decreased viability: at the top concentration

| SMILES | activity change, negative = decreased viability | Potency |
| --- | --- | --- |
| CCC(c1ccc(O)cc1)C(CC)c1ccc(O)cc1 (centres undefined) | -23.8% |  |
| CCC(C)c1nccnc1OC (centres undefined) | 6.84% [at 110 µM] |  |
| Clc1nccc2c1ccc1ccccc12 | -23.3% |  |
| CC(O)C(O)[C@H]1CNc2nc(N)[nH]c(=O)c2N1 (some centres undefined) | 25.3% |  |
| CCN(CC)C(=O)N[C@@H]1C=C2c3cccc4[nH]cc(c34)C[C@@H]2N(C)C1 | 2.86% |  |
| Fc1ccc(CNc2ncnc3ccc(F)cc23)cc1 |  | 15.3 µM (active) |
| O=c1[nH]c2ccccc2n1C1CCN(CCCC(c2ccc(F)cc2)c2ccc(F)cc2)CC1 | 16.9% |  |
| CN1C(C(=O)Nc2ccccn2)=C(O)c2ccccc2S1(=O)=O | -0.843% |  |
| CCCCCN=C(N)N/N=C/c1c[nH]c2ccc(OC)cc12 |  | 8.63 µM (active) |
| Nc1ccc([N+](=O)[O-])cc1O |  | 39.5 µM (active) |
| CCC1OC2(C)C(O)C(/C=C/C=C/C=C/c3oc(=O)cc(OC)c3C)OC1(C)C2OC(C)=O (centres undefined) |  | 0.109 µM (active) |
| CCOC(=O)OCC/C(SC(=O)OCC)=C(\C)N(C=O)Cc1cnc(C)nc1N | -11.9% |  |
| CCCCC/C(C=O)=C\c1ccccc1 | 34% |  |
| O=C(Nc1ccc([N+](=O)[O-])cc1Cl)c1cc(Cl)ccc1O |  | 2.17 µM (active) |
| CCC[C@H](N[C@@H](C)C(=O)N1[C@@H]2CCCC[C@H]2C[C@H]1C(=O)O)C(=O)OCC | -18.7% |  |
| Oc1cc(Cl)ccc1Oc1ccc(Cl)cc1Cl |  | 39.5 µM (active) |
| CN(C)c1ccc(O)c2c1C[C@H]1C[C@H]3[C@H](N(C)C)C(=O)C(C(N)=O)=C(O)[C@@]3(O)C(=O)C1=C2O | -28.6% |  |
| O=c1ccc2ccc(O)c(O)c2o1 | -19.2% |  |
| CC[C@@]1([C@@H]2O[C@@H]([C@H]3O[C@@](O)(CO)[C@H](C)C[C@H]3C)C[C@H]2C)CC[C@H]([C@]2(C)CC[C@]3(C[C@H](O)[C@@H](C)[C@@H]([C@@H](C)[C@@H](OC)[C@H](C)C(=O)O)O3)O2)O1 |  | 4.21 µM (active) |
| CC1OC(=O)[C@@H](C(C)C)NC(=O)C(C(C)C)OC(=O)[C@H](C(C)C)NC(=O)C(C)OC(=O)[C@@H](C(C)C)NC(=O)C(C(C)C)OC(=O)[C@H](C(C)C)NC(=O)C(C)OC(=O)[C@@H](C(C)C)NC(=O)C(C(C)C)OC(=O)[C@H](C(C)C)NC1=O (some centres undefined) |  | 1.22 µM (active) |
| COc1ccc(Cc2nccc3cc(OC)c(OC)cc23)cc1OC |  | 13.7 µM (active) |
| CCc1cncnc1N1CCN(Cc2nc3ccc(C(F)(F)F)cc3[nH]2)CC1 |  | 12.5 µM (active) |
| CNCCCC1c2ccccc2C=Cc2ccccc21 |  | 24.3 µM (active) |
| CCCCCC[C@H]1C(=O)O[C@H](C)[C@H](NC(=O)c2cccc(NC=O)c2O)C(=O)O[C@@H](C)[C@@H]1OC(=O)CC(C)C |  | 0.0544 µM (active) |
